From the supplement of paper PMC3334620
Over roughly 33,000 sequences, “E-score (-0.5 to 0.5)” has its median near -0.01; the highest 2% begin near 0.26. This excerpt belongs to a sample that is enriched for the highest values.

Target: Ste12 (UniProt P13574)
Assay: PBM E-score (8-mer binding enrichment) (E-score (-0.5 to 0.5)); higher = stronger / more preferred TF binding
Settings: protein concentration: 200 nM; construct: GST-DNA-binding domain
In short: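 Universal all-10-mer Agilent arrays, double-stranded by primer extension on fresh or once-stripped slides, were probed with about 100-200 nM GST-tagged yeast transcription factors made by PURExpress. Fluorescent anti-GST detected bound protein, and masliner normalised the scans. E-scores from the Universal PBM Analysis Suite were given to each ungapped eight-base word pooled with its reverse complement.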

Chain of UniProt P13574 (P13574 whole entry): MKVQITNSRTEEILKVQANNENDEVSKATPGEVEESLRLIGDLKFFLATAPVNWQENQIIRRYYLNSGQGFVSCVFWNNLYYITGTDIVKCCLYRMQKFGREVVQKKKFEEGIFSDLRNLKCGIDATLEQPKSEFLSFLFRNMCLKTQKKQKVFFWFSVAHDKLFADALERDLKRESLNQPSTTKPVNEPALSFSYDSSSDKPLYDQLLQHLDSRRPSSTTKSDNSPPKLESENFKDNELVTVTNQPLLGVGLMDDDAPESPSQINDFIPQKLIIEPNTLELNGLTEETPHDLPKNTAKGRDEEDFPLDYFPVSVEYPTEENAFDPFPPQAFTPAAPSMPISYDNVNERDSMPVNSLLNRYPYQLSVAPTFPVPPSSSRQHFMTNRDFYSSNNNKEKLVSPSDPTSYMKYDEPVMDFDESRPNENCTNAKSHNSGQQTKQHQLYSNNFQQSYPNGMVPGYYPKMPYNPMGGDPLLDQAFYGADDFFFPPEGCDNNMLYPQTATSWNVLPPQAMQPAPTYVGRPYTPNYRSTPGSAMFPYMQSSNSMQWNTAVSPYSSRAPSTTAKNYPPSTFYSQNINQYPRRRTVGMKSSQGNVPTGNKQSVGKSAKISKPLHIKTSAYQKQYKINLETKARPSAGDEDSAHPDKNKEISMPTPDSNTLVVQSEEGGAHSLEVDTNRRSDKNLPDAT

| Sequence | PBM E-score |
| --- | --- |
| CCATTGCA | 0.0632 |
| CAAACCTC | -0.105 |
| GCACATCA | -0.00042 |
| AAACACAA | 0.291 |
| CATTTCAA | 0.214 |
| GCGTAAAA | 0.163 |
| TATTAACA | 0.164 |
| AAAAAACC | 0.234 |
| ATTAATAG | 0.283 |
| CGGGCGTA | -0.0442 |
| TAGAAAAA | 0.0605 |
| ATAGTCTC | 0.132 |
| GTCGCGAA | -0.0274 |
| ACTTTCAT | -0.0303 |
| CGAAACGA | 0.205 |
| CAAACTAC | 0.0311 |
| AACATAAC | 0.0575 |
| AACCCGCC | 0.0991 |
| ATTTGTTA | 0.274 |
| CCCAGGGC | -0.256 |
| AAAACACT | 0.215 |
| CTGAAAAC | 0.0248 |
| CTAGTACA | 0.0611 |
| ACGATCGA | -0.106 |
| CAGTTTCC | 0.0749 |

| Sequence | PBM E-score |
| --- | --- |
| GGAAAAAA | 0.309 |
| AAATAGAG | 0.0914 |
| AATGAAAG | 0.0381 |
| ATGTATCG | 0.0479 |
| CATGGATC | -0.0524 |
| TTTTAAAA | 0.329 |
| AAATCTGA | 0.266 |
| CTCTAGAG | -0.162 |
| ACGGGCCC | -0.199 |
| CTGGTCGC | 0.0843 |
| ACGAAACA | 0.327 |
| CGAAAAAG | 0.212 |
| ACCGCGCG | 0.273 |
| AGTATACA | -0.108 |
| GTCGCTGA | 0.0069 |
| ACCATAAG | -0.16 |
| ACCTAATC | 0.0677 |
| CCGCCCGG | -0.0452 |
| AACGATCT | 0.153 |
| ACTACTCA | -0.0467 |
| GGGGGAAA | 0.241 |
| CCCCTACC | 0.0111 |
| ACTCTGAA | 0.177 |
| ACTTTAAT | 0.263 |
| AGACAAGC | -0.0877 |

| Sequence | PBM E-score |
| --- | --- |
| CGAGTCAC | -0.0334 |
| ACGCTTGC | -0.116 |
| ATGAGGTC | 0.0263 |
| GTGTTTGA | 0.301 |
| GATACATC | 0.0608 |
| GTTGGTCA | 0.121 |
| CTCAACTC | 0.141 |
| CTGAAATC | -0.0192 |
| TACCTACA | -0.0205 |
| AGAAACAT | 0.32 |
| GGCGCAAA | 0.218 |
| ACCTGTCG | 0.00512 |
| ACCGTGCT | -0.08 |
| AGGATGAA | 0.128 |
| ATCACAGG | -0.0882 |
| GCACTCCA | -0.161 |
| TACACGTA | -0.00219 |
| CCGGTTTA | -0.00824 |
| GTGGGGTA | 0.302 |
| AGCGCTAC | -0.0647 |
| CATTTTCC | 0.123 |
| ATGCCGTA | -0.0947 |
| GGGTAAAA | 0.295 |
| TTCCAAAA | 0.277 |
| ATATGCTC | 0.0529 |

| Sequence | PBM E-score |
| --- | --- |
| ACAGTTTG | 0.016 |
| CGATAGTC | -0.186 |
| ACCACCGG | -0.0277 |
| GGCAATAC | 0.0406 |
| CGTTAAAG | 0.0915 |
| GATTAATA | 0.246 |
| GAAACATC | 0.355 |
| GTCCGGGA | 0.0647 |
| GACTGAAA | 0.241 |
| GTACCGAA | 0.0964 |
| AATCCAAA | 0.14 |
| ATTCGAAT | 0.268 |
| CACATTAA | 0.0442 |
| AAACATCA | 0.328 |
| GTTTGACA | 0.0294 |
| GATGATGC | -0.125 |
| AGTTGTAA | 0.068 |
| AAGGTTCT | 0.0379 |
| CCCTGAGG | -0.213 |
| CTGTAATA | 0.119 |
| AAGCCTTG | -0.00117 |
| ATTTATTA | 0.292 |
| GGAGGGCA | 0.0377 |
| CAATCCGG | 0.273 |
| CGAATCCG | 0.0624 |

| Sequence | PBM E-score |
| --- | --- |
| GGATAAAA | 0.279 |
| AAACGATA | 0.279 |
| ATGCGATG | 0.00552 |
| CTGTGAAA | 0.322 |
| CTGGCTAA | -0.0552 |
| TAAATAAA | 0.228 |
| CAATATTA | 0.176 |
| ATGCGCAT | 0.0672 |
| CTCAAACC | 0.0438 |
| AATTAATT | 0.254 |
| AAAAGAAT | 0.266 |
| AATATATG | 0.143 |
| GTTTTCCA | 0.093 |
| AAAAACAC | 0.233 |
| CACTGAAC | 0.0627 |
| AGTGATGC | -0.099 |
| CCGTTTCG | 0.164 |
| CAAAAGAC | 0.0341 |
| AAGTAACA | 0.291 |
| AATACAAC | 0.157 |
| AATGTTTC | 0.318 |
| ACCTTAGT | -0.137 |
| ATTTCAAA | 0.272 |
| CGTTTTCA | 0.132 |
| TTAAATAA | 0.249 |

| Sequence | PBM E-score |
| --- | --- |
| CCCCGCCG | 0.242 |
| TCTGAAGA | -0.149 |
| ATTCCTAG | 0.0776 |
| ACAGTTGC | -0.0387 |
| AACGCTTA | -0.0484 |
| GAACACTA | -0.13 |
| TAATAATA | 0.181 |
| CGGATGAA | 0.268 |
| AGTTCGAC | -0.147 |
| AGCACAAT | -0.16 |
| AAACAAGC | 0.202 |
| CCTCCCAA | -0.136 |
| AAGGGAGT | -0.232 |
| TCCAAAGA | 0.0392 |
| CAAAATAG | -0.0251 |
| CATGGAAA | 0.098 |
| GAAACGTC | 0.303 |
| ATTTCGGA | 0.181 |
| GGCACTTA | -0.157 |
| CCCGCGGC | 0.224 |
| AGATCCCG | 0.0252 |
| ATCTCGAC | 0.0726 |
| GTATGAAC | -0.018 |
| CGCTGAAA | 0.251 |
| CTTGTTTC | 0.375 |

| Sequence | PBM E-score |
| --- | --- |
| ACTAAAAC | 0.272 |
| CCTCCCCA | 0.329 |
| AATGGAGC | -0.0645 |
| ACCAACAG | -0.042 |
| TAAAAACA | 0.223 |
| ACCTCCCC | 0.161 |
| GCCCCACA | 0.101 |
| GACTATCA | -0.0567 |
| CGTATACA | 0.306 |
| AATGAATT | 0.133 |
| CAGGTTTA | 0.0837 |
| ATTTTTCA | 0.222 |
| AGTCCCAC | -0.133 |
| CGTTACAG | 0.146 |
| CGCCATAA | -0.108 |
| ATGTTCAC | 0.0173 |
| CCTGTTTC | 0.32 |
| AATCAGAA | 0.27 |
| CAAAAATG | 0.182 |
| GCCCACAC | 0.0974 |
| AACTATGG | -0.0761 |
| AAAACCAA | 0.209 |
| CTTGACCC | -0.129 |
| AACAACGC | 0.111 |
| ATGCTCCA | 0.0506 |

| Sequence | PBM E-score |
| --- | --- |
| GGAATGAA | 0.281 |
| ATGAAAGA | 0.184 |
| GGTTGAAC | -0.0192 |
| AGCCCCCA | -0.118 |
| CGACGCAG | -0.237 |
| GGGTTTCA | 0.435 |
| AATTTATC | 0.281 |
| ACCCTCCT | -0.00559 |
| AAACAAAT | 0.28 |
| GCCTATCC | -0.214 |
| AACAGGGC | 0.0987 |
| ACTTGAAT | 0.0108 |
| ATTTTTGC | 0.236 |
| TCCACAAA | 0.14 |
| CGTATAAA | 0.263 |
| TTAACGAA | 0.262 |
| CTTTAGTC | -0.0859 |
| CGCTAACC | -0.0284 |
| AAAACACC | 0.213 |
| CAAACATC | 0.192 |
| AGAAAAAC | 0.146 |
| AGGGAGGA | -0.192 |
| AGAAATTG | 0.209 |
| CCCATAAA | -0.0663 |
| GCGATGCA | -0.234 |

| Sequence | PBM E-score |
| --- | --- |
| AAAAGGAA | 0.188 |
| CTTTTCAA | 0.221 |
| ACCGCGCT | -0.16 |
| CTCCCGTC | 0.0578 |
| CCCTTCAC | -0.0106 |
| GGTTAGCA | -0.0625 |
| TCCCCACA | -0.0875 |
| CCACTGGC | -0.0254 |
| GCTTGGGA | -0.164 |
| GTGTAACA | 0.319 |
| CCTGAAAC | 0.487 |
| TAGTGACA | -0.0814 |
| ATCAATTG | 0.154 |
| AAAACCTA | 0.283 |
| CAACGAAA | 0.13 |
| CCCTTAGC | -0.0617 |
| CCATTTTA | 0.267 |
| CTTGAGTC | -0.136 |
| AAACTGTT | 0.162 |
